Experimental data reported in PubChem BioAssay AID434970 (Sanford-Burnham Center for Chemical Genomics, 2010).
Out of some 11,000 compounds screened, about 310 (2.8%) were called active. No stated cut-off is given here; in the data, active means activity change below about -85%; inactive means the rest. Only a selection was taken, and actives are over-represented in it overall.

tested on: intestinal alkaline phosphatase [Mus musculus]; experiment: mouse intestinal phosphatase enzyme activation – biochemical, luminescence, single concentration, confirmation (AID 434970); conditions: purified mouse IAP, CDP-Star luminescence, 30 min, at 10 µM; activation factor: measured here: IAP activation factor, stronger effect = higher value; activity change, negative = activation: stronger effect = lower value

Row | Structure (SMILES) | activation factor | activity change, negative = activation
1 | Cc1ccc2c(c1)c(C)c(C)n2CC(O)CN1CCOCC1 (stereo not given) | 0.95 | 5% (inactive)
2 | CCOc1ccc(NC(=O)Nc2cc(OCC(F)(F)F)cc(OCC(F)(F)F)c2)cc1 | 2.08 | -108% (active)
3 | O=C(NCc1ccc2c(c1)OCO2)C1CCCN1C(=O)Nc1cccc(Cl)c1 (stereo not given) | 1.03 | -2.95% (inactive)
4 | Cc1noc(C)c1S(=O)(=O)N(C)C[C@H]1Oc2ccc(NC(=O)NC3CCCCC3)cc2C(=O)N([C@H](C)CO)C[C@@H]1C | 1.82 | -81.5% (inactive)
5 | Cc1ccc(C)c(NS(=O)(=O)c2ccc3[nH]c(=O)oc3c2)c1 | 0.111 | 88.9% (inactive)
6 | Cc1ccc(S(=O)(=O)N(C)C[C@H]2Oc3c(NC(=O)Nc4cccc5ccccc45)cccc3C(=O)N([C@@H](C)CO)C[C@@H]2C)cc1 | 3.14 | -214% (active)
7 | Cc1sc2nc(CN3CCOCC3)nc(NS(=O)(=O)c3ccc4c(c3)OCCO4)c2c1C | 0.956 | 4.4% (inactive)
8 | COc1ccc(CNC(=O)NCc2ccc(OC)c(OC)c2)cc1OC | 1.09 | -9% (inactive)
9 | COC(=O)c1ccc(NC(=O)Nc2ccc(F)c(Cl)c2)cc1 | 1.86 | -86.3% (inactive)
10 | COc1ccc(S(=O)(=O)N(C)C[C@H]2Oc3ccc(NC(=O)NC4CCCCC4)cc3C(=O)N([C@H](C)CO)C[C@@H]2C)cc1 | 2.74 | -174% (active)
11 | Cc1c(C(=O)NCC2COc3ccccc3O2)oc2ccc(S(=O)(=O)N3CCOCC3)cc12 (stereo not given) | 1.07 | -6.7% (inactive)
12 | CC(=O)N1c2ccccc2C(C)(c2ccccc2)CC1(C)C (stereo not given) | 0.98 | 2% (inactive)
13 | CC1(C)N=C(SCC(=O)Nc2ccccc2)C(c2ccc(Cl)cc2)=N1 | 0.943 | 5.75% (inactive)
14 | Cc1onc(-c2ccccc2)c1C(=O)NCc1cccs1 | 1.01 | -0.85% (inactive)
15 | O=C(CSc1ncn[nH]1)CSc1ncn[nH]1 | 0.517 | 48.3% (inactive)
16 | CC(C)(C)OC(=O)CC[C@@H](C(=O)NCCCCCCCCCCC(=O)N1CCN(C(=O)OC(C)(C)C)CC1)n1cc(CCCCCNC(=O)OC(C)(C)C)nn1 | 1.51 | -51% (inactive)
17 | Cc1cc2c(ncn2C)c(NS(=O)(=O)c2cc(Cl)ccc2Cl)c1C | 0.946 | 5.45% (inactive)
18 | O=C(COC(=O)c1cccnc1SCC(=O)NCc1ccccc1)NCc1ccccc1 | 0.985 | 1.5% (inactive)
19 | O=C(Nc1ccc(F)cc1)Nc1csc2ccccc12 | 1.94 | -93.7% (inactive)
20 | CC(C)c1ccc(NC(=O)NC(C)c2ccc3c(c2)OCO3)cc1 (stereo not given) | 3.31 | -231% (active)
21 | O=C(N1CCOCC1)C1(c2ccccc2)CCCCC1 | 0.901 | 9.95% (inactive)
22 | O=C(NCc1ccncc1)c1nnc(Cc2c(F)cccc2Cl)o1 | 0.951 | 4.9% (inactive)
23 | CCOC(=O)c1c(NC(=O)CSc2nnc(CNc3ccc(F)cc3)o2)sc(C(C)=O)c1C | 0.797 | 20.2% (inactive)
24 | CC1(C)N=C(N)NC(Nc2ccccc2)=N1 | 1.04 | -4% (inactive)
25 | Cc1ccc(S(=O)(=O)NNC(=O)C2CCN(S(=O)(=O)c3ccc(C)cc3)CC2)cc1 | 0.962 | 3.85% (inactive)
